Assay outcomes as filed in PubChem.
tim23-1 inh – inhibits growth of tim23-1 mutant yeast; hit rate 1.3% among 330,000; S. cerevisiae tim23-1 growth, BacTiter-Glo luminescence, 24 h; AID 463212; inhibition, % at 20 µM;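 active = growth inhibition of the mutant yeast at or above 50%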;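 note: temperature-sensitive mutant grown at 25 °C; plate controls were DMSO-treated mutant yeast for no effect and medium wells lacking yeast for full effect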
NLRP3 yeast inh – inhibitors of NALP3 inflammasome in yeast | Yeast reconstituted NLRP3/ASC/caspase-1, beta-gal luminescence, 24 h | inhibition, % at 10 µM | hit rate 0.39% among 330,000 | AID 2825;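 active = inhibition of 50% or more; inactive = inhibition below 50%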;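 note: plate controls were induced DMSO wells for no effect and uninduced yeast grown without galactose for full effect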
tim10-1 inh – growth inhibitors of tim10-1 mutant yeast; S. cerevisiae tim10-1 ts strain growth, BacTiter-Glo, 24 h; hit rate 2.2% among 330,000; inhibition, % at 20 µM;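 active = inhibition of at least 40%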;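 note: mutant grown at 25 °C; 0% = DMSO wells with yeast and 100% = wells holding no yeast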
PfHsp90 set2 – growth inhibition of yeast expressing Plasmodium Hsp90 | inhibition, % at 9.4 µM | hit rate 0.32% among 310,000 | AID 504621 | S. cerevisiae expressing PfHsp90, BacTiter-Glo ATP, 48 h; yeast lacking PDR1 and PDR3 efflux regulators;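 active = every replicate shows inhibition above about 80%, whatever the replicate mean, limit read from the data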;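 note: 0% = DMSO neutral controls and 100% = 20 µM radicicol positive controls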
TIM10 inh – growth inhibitors of TIM10 yeast strain; S. cerevisiae TIM10 strain growth, BacTiter-Glo luminescence, 24 h; inhibition, % at 10 µM; hit rate 1.4% among 330,000;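 active = inhibition of 40% or more at the single tested concentration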;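 note: wild-type TIM10 isogenic control strain grown at permissive 25 °C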
SKKanGAS inh – SKKanGAS growth inhibition; inhibition, % at 7.5 µM; hit rate 1.3% among 300,000; S. pyogenes SKKanGAS, kanamycin growth, BacTiter-Glo, 6 h;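 active = mean replicate score, as percent of positive control median, at least 50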;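 note: strain carries kanamycin resistance gene driven by streptokinase promoter and grows in 40 µg/ml kanamycin; loss of luminescence reflects streptokinase promoter inhibition or plain growth inhibition; 0% = median of DMSO wells and 100% = positive control at its reference dose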
tim10-1 confirm – tim10-1 yeast growth inhibition, confirmed; shares compounds with tim10-1 inh; S. cerevisiae tim10-1 ts strain growth, BacTiter-Glo, 24 h; inhibition, % at 20 µM; hit rate 56% among 7,400;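 active = inhibition of yeast growth at or above a set limit in either of two repeat tests at 20 µM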;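 note: tim10-1 mutant grown at permissive 25 °C to find synthetic lethal compounds; 0% = DMSO yeast wells and 100% = medium wells without yeast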
tim10 confirm – confirmation of TIM10 yeast growth inhibitors; shares compounds with TIM10 inh; S. cerevisiae tim10 strain growth, BacTiter-Glo luminescence, 24 h; inhibition, % at 10 µM; hit rate 63% among 4,600; AID 463215;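 active = inhibition of yeast growth at or above a set limit in either of two replicates at 10 µM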;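 note: this counterscreen used the strain with wild-type TIM10; 0% = yeast with DMSO and 100% = medium wells lacking yeast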
The depositor's hits bear a star; nt = no result given. Only some compounds are listed: those with a hit (about 4.6% of all), similar ones and a draw of the others.

SMILES | tim23-1 inh | NLRP3 yeast inh | tim10-1 inh | PfHsp90 set2 | TIM10 inh | SKKanGAS inh | tim10-1 confirm | tim10 confirm
O=C(O)CS(=O)CC(=O)Nc1cccc(C(F)(F)F)c1 (configuration not stated) | 15 | 6 | -9 | -5 | -6 | 8 | nt | nt
Cc1nc(N2CCC(C)CC2)c2c(C)c(C(=O)Nc3ccc(C)c(F)c3)sc2n1 | 6 | 20 | 4 | -18 | -7 | 47 | nt | nt
Cc1ccc(-c2nc3s/c(=C\c4ccco4)c(=O)n3n2)cc1 | 32 | -1 | 8 | -23 | 9 | -1 | nt | nt
CCC(=O)Nc1nc(C)c(-c2csc(Nc3ccccn3)n2)s1 | 35 | 1 | 40* | 6 | 42* | 15 | 30 | 47*
CCC1(CC)NC(=O)N(CC(=O)OC(C)C(=O)Nc2ccc(NC(C)=O)cc2)C1=O (configuration not stated) | -12 | 14 | -27 | -8 | 5 | -9 | nt | nt
CC(C)(C)OC(=O)N[C@@H](Cc1ccccc1)c1nnc(S(=O)(=O)Cc2ccccc2)o1 | 48 | 12 | 73* | nt | 59* | nt | 55* | 46*
Cc1ccc(-c2cnn(-c3ccccc3)c2N)cc1 | 18 | 14 | 24 | 23 | -2 | 10 | nt | nt
CC1CCN(C(=S)c2cn(Cc3ccccc3F)c3ccccc23)CC1 | 22 | 9 | 43* | -73 | 42* | 19 | 32* | 23
Clc1ccc(CN2CCN(c3ncnc4scc(-c5cccs5)c34)CC2)cc1 | 29 | 4 | 44* | 15 | 44* | 39 | 38* | 32*
CCOC(=O)N1CCC2(CC1)C(C(=O)C13CC4CC(CC(C4)C1)C3)C2(C#N)C#N (configuration not stated) | 43 | -1 | 54* | 29 | 63* | 4 | 54* | 45*
S=C(NCCCc1ccccc1)Nc1ccc(Cl)cc1 | 47 | 27 | 55* | -5 | 47* | -7 | 52* | -27
COc1cccc(Oc2nnnn2-c2ccccc2)c1 | 34 | -56 | 42* | 10 | 22 | -8 | 33* | nt
CC(C)c1ccccc1NC(=S)NN(Cc1ccccc1)c1ccccc1 | 34 | 4 | 46* | 23 | 52* | 26 | 32* | 29*
COc1ccc(-c2oc3ccccc3c(=O)c2OCC(=O)O)cc1 | 13 | 16 | -1 | -12 | -6 | -9 | nt | nt
Clc1ccc2c(c1)c1cc(Cl)ccc1n2CN1CCOCC1 | -12 | 18 | 63* | nt | 51* | 33 | 39* | 59*
Cc1cc(NC(=O)COc2ccccc2)n(-c2ccccc2)n1 | 20 | 10 | 26 | 15 | 27 | 2 | nt | nt
CN(C)CCCN1c2ccccc2Sc2ccc(C(F)(F)F)cc21 | 21 | 37 | 44* | 14 | 29 | -1 | 31 | nt
O=C1c2cccc3c([N+](=O)[O-])ccc(c23)C(=O)N1c1ccc(Cl)cn1 | 2 | -8 | 77* | 4 | 74* | 9 | 66* | 89*
COc1cccc(-c2cc(C(=O)N3CCN(Cc4ccccc4)CC3)no2)c1 | 30 | 15 | 44* | 9 | 42* | -4 | 30* | 46*
CCOC(=O)c1c(-c2ccccc2)oc2ccc(OCC)cc12 | -5 | 11 | 18 | -2 | -6 | 2 | nt | nt
Cc1ccccc1C(=O)NC(CC(C)C)C(=O)N1CCN(c2ccccc2)CC1 (configuration not stated) | 22 | 13 | 20 | -32 | 17 | -3 | nt | nt
CCN(CC)c1ccc(/C=N/NC(=S)NCc2ccc(OC)cc2)cc1 | 12 | 17 | 45* | 0 | 45* | 8 | 27 | 42*
O=C(c1ccc(C(F)(F)F)cc1)N1CCN(c2ccc(N3CCOCC3)nn2)CC1 | -19 | 17 | -20 | 12 | -7 | 0 | nt | nt
O=C(c1ccncc1)c1ccc(NC(=O)c2cccs2)cc1 | -6 | -10 | -21 | -11 | 24 | -12 | nt | nt
CCOC(=O)N1CCN(CC(=O)Nc2ccc(F)c(F)c2)CC1 | 10 | 15 | 5 | 1 | -10 | -17 | nt | nt
SMILES | tim23-1 inh | NLRP3 yeast inh | tim10-1 inh | PfHsp90 set2 | TIM10 inh | SKKanGAS inh | tim10-1 confirm | tim10 confirm
CCn1cc(/C=C(\NC(=O)c2cc(OC)c(OC)c(OC)c2)C(=O)NCCCN2CCOCC2)c2ccccc21 | 9 | 0 | 20 | 13 | 4 | 10 | nt | nt
O=C(COc1ccc(S(=O)(=O)N2CCOCC2)cc1Cl)NCC1CCCO1 (configuration not stated) | -3 | 2 | 7 | 0 | 3 | 3 | nt | nt
O=C(Nc1nnc(CC2=CCCCC2)s1)c1cccs1 | 30 | 19 | 47* | -9 | 72* | 9 | 42* | -27
Cc1nn(C)c(Cl)c1CN1CCN(C2CCCC2)C(CCO)C1 (configuration not stated) | 13 | -13 | 6 | -7 | -30 | 6 | nt | nt
COc1ccc(OC)c(C(=O)/C=C/c2cccnc2)c1 | 33 | 9 | 48* | 16 | 42* | -7 | 32* | 34*
C=CCN=Cc1sc2ccc(OCC)cc2c1O | 15 | 18 | 30 | nt | 24 | -4 | nt | nt
CC(C)c1ccc2[nH]c(O)c(N=NC(=S)NCCc3ccccc3)c2c1 | 1 | 13 | 25 | -6 | 17 | 43 | nt | nt
CN(C(=O)CSc1nnc(-c2ccc(Cl)cc2)n1CC1CCCO1)C1CCS(=O)(=O)C1 (configuration not stated) | -1 | -14 | 4 | -35 | 12 | -4 | nt | nt
COc1cccc(CC2(CO)CCCN(CC3=Cc4cc(Cl)ccc4OC3)C2)c1 (configuration not stated) | 38 | 8 | 34 | -6 | 20 | 13 | nt | nt
Cc1ccccc1NC1=CC(=O)CC(C)(C)C1 | -9 | 9 | 14 | -22 | -5 | -2 | nt | nt
Cc1cc(C)c(O)c(CN(C)Cc2cc(Cl)cc(Cl)c2O)c1 | nt | nt | nt | -3 | nt | nt | nt | nt
CSc1nc(S(=O)(=O)c2ccccc2)c(Cl)s1 | -6 | 1 | 4 | 1 | 9 | 2 | nt | nt
COc1cc(C(=O)Oc2ccc3ccc(O)cc3c2)cc(OC)c1OC | 44 | -5 | 47* | -21 | 42* | 7 | 32* | 39*
COc1cc(OC)cc(C(=O)NC2=NCCS2)c1 | 7 | 11 | 9 | 9 | 11 | -4 | nt | nt
Cc1nc(C)c(-c2csc(Nc3ccc(F)cc3)n2)s1 | 45 | -9 | 48* | nt | 51* | 3 | 43* | 44*
CCc1nccn1S(=O)(=O)c1ccccc1[N+](=O)[O-] | 42 | 6 | 50* | -6 | 44* | -9 | 62* | 57*
Cc1cccc(-c2nnc3sc(-c4ccccc4C)nn23)c1 | 33 | 18 | 55* | -80 | 41* | 9 | 66* | 44*
Cc1ccc(NC(=O)CN(C)C(=O)C(Sc2ccccc2)c2ccccc2)cc1 (configuration not stated) | 41 | 5 | 18 | -21 | 13 | nt | nt | nt
